SMN2 splice up – qHTS Assay for Enhancers of SMN2 Splice Variant Expression; HEK293 SMN2-luciferase splicing reporter, luminescence, 30-36 h; Potency, µM (doses to about 46.1 µM), for inactives: at the top dose activity change, positive = activation, hits mostly activators; 210,000 tested, 2.8% active; also: % of control where 0% means no effect; nearly all actives have a fitted effect of over 55% in size
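qHTS luciferase splicing reporter: luminescence rises when SMN2 exon 7 is included in transfected HEK293 cells. Compound exposure lasted 30-36 h at 37C, with 4.5 mM final sodium butyrate as control, followed by a ONE-Glo read.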
Luc counter – Counterscreen for Luciferase (Kinase-Glo TM) Inhibition; AID 1379, 2008; Luciferin 4-monooxygenase (Photuris pensylvanica), Q27757; 200,000 tested, 0.28% active; Kinase-Glo luciferase, ATP luminescence, 8 min; Potency, µM (titrated, usually from 38.3 µM), without a hit: at the highest dose activity change, negative = inhibition, hits mostly inhibitors; also: % is scaled to controls: 0 for no effect and ±100 for the full control effect; nearly all actives have a fitted effect of over 60% in size
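Kinase-Glo luciferase light output from ATP and luciferin was measured with 10 uM ATP, within the enzyme's linear range. Buffer: 50 mM imidazole pH 7.2, 50 mM KCl, 7 mM MgCl2, 0.01% Tween 20, 0.05% BSA; luminescence read after 8 min at ambient temperature.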
Rab9 promoter act – qHTS Assay for Rab9 Promoter Activators. Huh7 Rab9 promoter-luciferase reporter, luminescence, 24 h. Potency, µM (series often up to 9.22 µM), for the others: top-dose activation, negative = inhibition, usual class: activators. 320,000 tested, 2.8% active. AID 485297, 2010; also: % of control where 0% means no effect; nearly all actives have a fitted effect of over 60% in size
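Using Huh7 cells stably transfected with Rab9 promoter–luciferase, compounds were incubated 24 h at 37 °C, 5% CO2; luciferase luminescence was read 10 min after reagent addition.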
FLuc counter – qHTS profiling assay for firefly luciferase inhibitor/activator using purifed enzyme and Km concentrations of substrates (counterscreen for miR-21 project) | Luciferin 4-monooxygenase (Photinus pyralis), P08659 | purified FLuc, Km substrates, luminescence inhibition | Potency, µM (doses to about 57.5 µM), inactives show top-dose activity change, negative = inhibition, hits mostly inhibitors | 360,000 tested, 6.9% active | AID 588342, 2011;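 also: plate controls were vehicle for no effect and reference inhibitor for full effect; nearly all actives have a fitted effect of over 55% in size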
Target sequence (P08659 whole entry, looked up): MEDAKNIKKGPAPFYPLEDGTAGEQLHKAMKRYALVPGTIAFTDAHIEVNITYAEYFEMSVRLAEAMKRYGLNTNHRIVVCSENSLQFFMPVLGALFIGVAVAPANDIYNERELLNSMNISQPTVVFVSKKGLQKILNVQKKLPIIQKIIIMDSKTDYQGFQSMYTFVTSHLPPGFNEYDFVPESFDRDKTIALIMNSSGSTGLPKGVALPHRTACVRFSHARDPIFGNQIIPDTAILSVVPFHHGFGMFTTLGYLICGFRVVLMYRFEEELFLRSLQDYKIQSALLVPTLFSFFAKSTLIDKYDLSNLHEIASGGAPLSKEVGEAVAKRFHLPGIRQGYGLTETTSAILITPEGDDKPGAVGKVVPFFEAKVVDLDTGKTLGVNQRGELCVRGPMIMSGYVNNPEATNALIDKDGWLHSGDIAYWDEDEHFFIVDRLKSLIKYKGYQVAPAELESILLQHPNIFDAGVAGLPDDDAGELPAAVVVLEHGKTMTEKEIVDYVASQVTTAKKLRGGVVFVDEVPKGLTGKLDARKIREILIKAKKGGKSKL
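Purified P. pyralis luciferase, 10 nM final, with Km-level 10 uM D-luciferin and 10 uM ATP in 50 mM Tris acetate pH 7.5, 10 mM Mg acetate, 0.01% Tween-20, 0.05% BSA; 6-point qHTS titration about 60 µM downward; luminescence read.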
NPC1 promoter act – qHTS Assay for NPC1 Promoter Activators; Huh7 NPC1 promoter luciferase reporter, 24 h; Potency, µM (titrated, usually from 9.22 µM), for inactives: at the highest dose activation, usual class: activators; 320,000 tested, 2.4% active; also: % of control where 0% means no effect; nearly all actives have a fitted effect of over 60% in size
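Luciferase expression driven by the NPC1 promoter was measured in stably transfected Huh7 cells after a 24 h compound incubation, using a luciferase reagent and a luminescence read.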
ELG1 genotox – qHTS screen for small molecules that induce genotoxicity in human embryonic kidney (HEK293T) cells expressing luciferase-tagged ELG1; Potency, µM (highest dose often 46 µM), inactives show top-dose activity change, positive = activation, actives largely listed as activators; HEK293T ELG1-luciferase reporter, luminescence, 16 h; 330,000 tested, 1.3% active; also: % of control where 0% means no effect; nearly all actives have a fitted effect of over 60% in size
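Genotoxic stress is detected as increased luminescence from luciferase-tagged ELG1 in HEK293T cells, measured with ONE-Glo after a 16 hr treatment at 37 °C.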
Numbers without * were called inactive; ? = inconclusive; · = not tested or not shown; ! = not confirmed by another sample; [ ] = dose if it differs, or a comment. Hits are enriched below; roughly 7.3% of the tested compounds scored in any of these assays. Calls follow the shape of the dose curve; as a rule, active = well fitted curve in the direction sought with a large enough effect; inconclusive = small, poorly fitted or top-dose-only effect, or another doubt; inactive = no such curve, though single readings can be large; an effect the other way counts as inactive or inconclusive. Potency is read from the fitted curve at half-maximal effect.

SMILES	SMN2 splice up	Luc counter	Rab9 promoter act	FLuc counter	NPC1 promoter act	ELG1 genotox
CC(/C=C/c1ccc(C)o1)=C\C(=O)O	-4%	5%	1%	-4%	-11%	3%
COc1ccc(NC(=O)c2onc(C)c2Cl)cc1	·	·	3.2µM*	15µM*	3.5µM*	?
CC[C@@]1(C(=O)OC)N[C@H](CN(C)S(=O)(=O)c2ccccc2)[C@@H]2C(=O)N(C)C(=O)[C@@H]21	·	·	·	·	·	1%
CN(Cc1ccccc1)C(=O)CCS(=O)(=O)c1ccc2c(c1)NC(=O)CS2	·	·	-3%	2%	1%	-4%
CC(CC(=O)c1cccs1)CC(=O)c1cccs1	?	-3%	2.8µM*	21µM*	2.8µM*	29%
Cc1ccc(S(=O)(=O)c2ncccc2N)cc1	·	·	-2%[1.84 µM]	-1%	-12%	2%
CC(C)C[C@H]1CN=C(Nc2ccccc2)N1CC1CCC(C)CC1 (stereo partly specified)	·	·	-3%	-1%	1%	-8%
O=c1cc(CSc2nnc(-c3cccs3)n2Cc2ccccc2)nc2sc3ccccc3n12	-48%	-7%	-26%	1%	-20%	-10%
CCC(C)NC(=O)Cn1c(=O)n(Cc2ccc(C(=O)NCc3ccccc3OC)cc2)c(=O)c2ccccc21 (stereo unspecified)	-4%	·	·	-3%	·	·
CCOC(=O)/C(C#N)=C/c1ccc(-c2ccsc2C(=O)OC)o1	6%	-9%	2.5µM*	-18%	?	16%
COc1ccc(NC(=O)C2CCN(C(=O)c3sc4nc[nH]c(=O)c4c3C)CC2)c(OC)c1	·	·	·	0%	·	·
Cc1cc(C(=O)Nc2ccc3c(c2)OCCO3)ccc1[N+](=O)[O-]	·	·	?	0.76µM*	0.71µM*	0.52µM*
Fc1ccc(-c2cn3cc(Cc4ccccc4)sc3n2)cc1	6.3µM*	·	·	0.12µM*	·	·
COc1ccc(-n2cc(CNCc3cccnc3)c(-c3cccc(F)c3)n2)cc1	·	1%	-4%	9.5µM*	1%	-6%
CCOc1ncccc1C(=O)OCc1ccc(C(=O)OC)cc1	14µM*	-6%	-15%	?	10%	?
CNCCCOc1ccc2c(c1)CCC2	11%	-2%	24%	-1%	16%	5%
C=CCN1C(=O)/C(=C/c2ccc(N(C)C)cc2)S/C1=N\c1nnc(CC)s1	?	-6%	-4%	5%	1%	5%
CC(C)[C@H](NC(=O)c1c(F)cccc1F)C(=O)N1CCN(c2ccc(F)cc2)CC1	·	·	0%	0%	1%	-2%
CCc1ccc(NC(=O)c2ccccc2NC(=O)C2CCCO2)cc1 (stereo unspecified)	13µM*	-1%	3.5µM*	17µM*	3.5µM*	12µM*
CCN(CC)S(=O)(=O)c1ccc(C(=O)Nc2nc3ccc(Cl)cc3s2)cc1	·	·	·	0%	·	·
COC(=O)c1ccccc1NC(=O)/C=C/c1ccco1	15%	-11%	28%	15µM*	10%	-5%
COc1cc(CNc2ccc(N3CCCC3)cc2)cc(Cl)c1OC	-37%	-9%	14%	9.5µM*	1%	3%
Nc1ccc(C(=O)Nc2cccc(NC(=O)c3ccc(N)cc3)c2)cc1	·	·	21%	11µM*	4%	7%
COc1ccc(NC(=O)c2ccc(COc3ccc(C)cc3)o2)cc1	·	-7%	29%	11µM*	26%	5%
O=[N+]([O-])c1ccc(S(=O)(=O)Nc2ccc(-c3ccc(N4CCOCC4)nn3)cc2)cc1	·	·	21%	27µM*	10%	17%
SMILES	SMN2 splice up	Luc counter	Rab9 promoter act	FLuc counter	NPC1 promoter act	ELG1 genotox
Cc1ccc(CNC(=O)C2c3ccccc3C(=O)N(C)C2c2c[nH]c3ccccc23)o1 (stereo unspecified)	-2%	-3%	·	2%	·	·
COc1ccc(NC(=O)c2c([N+](=O)[O-])c(C(C)(C)C)nn2C)cc1	·	·	-1%	0%	-4%	-8%
Cc1ccc(-c2nc(CCNC(=O)C(=O)Nc3ccc(C)c(C)c3)cs2)cc1	·	·	·	1%	·	·
O=C(CN1CCCC1c1cccs1)Nc1cccc(S(=O)(=O)N2CCCC2)c1 (stereo unspecified)	·	·	-7%	5%	-3%	-5%
CCCCNC(=O)c1cccc(NC(=O)C(=O)c2ccccc2NC(C)=O)c1	-8%	4%	-4%	-3%	1%	0%
NC(=O)c1cccnc1Nc1ccccc1Cl	-19%	0%	1%	?	3%	14%
CCc1ccc(NC(=O)N(Cc2cn(CC)c3ccccc23)C2CCCCC2)cc1	13µM*	·	·	?	·	·
Nn1c(-c2ccc(F)cc2)nc2ccccc2c1=O	·	·	5%	-3%	-2%	-1%
CCOc1ccc(NS(=O)(=O)c2ccc3[nH]cc(C(=O)NCC4CCCO4)c(=O)c3c2)cc1 (stereo unspecified)	1%	-1%	-3%	27µM*!	?	3%
CSc1nnc(Cn2c(=O)sc3ccccc32)n1-c1ccccc1	2%	2%	3%	1%	-1%	-4%
O=C(Nc1cccc2ccccc12)c1nn(C23CC4CC(CC(C4)C2)C3)cc1[N+](=O)[O-]	-19%	-6%	-6%	3%	0%	-1%
O=c1[nH]c(=O)c2nc(-c3ccc(Cl)cc3)cnc2[nH]1	-5%	-2%	1%	17µM*	-2%	12%
O=C(ONC1=NCCCCC1)c1ccc([N+](=O)[O-])cc1	-49%	4%	1%	-3%	-4%	0%
CCn1cc(/C=C/C(=O)c2ccc(O)cc2)c(C)n1	·	-4%	?	11µM*	?	10µM*
COc1ccc(NC(=O)c2cccc(N3C(=O)c4cccc([N+](=O)[O-])c4C3=O)c2)cc1	·	·	13%	8.5µM*	-3%	12%
Cc1cc(C(=O)COC(=O)c2ccc[nH]c2=O)c(C)n1C1CC1	?	-4%	3.5µM*	4.8µM*	?	?
O=C(Nc1ccc(Cl)cn1)c1ccc2c(Cl)c3c(nc2c1)CCC3	·	·	?	0.19µM*	0.32µM*	?
NC(=O)c1ccsc1N	·	-4%	-4%	0%	-1%	0%
Cc1ccc(NC(=O)CNCc2cccs2)c(Br)c1	·	·	19%	27µM*	30%	?
O=C(N/N=C/c1ccc(O)cc1)c1cc(C2CC2)[nH]n1	·	·	2%	-18%	0%	4%
N/C(=N\OC(=O)c1ccco1)c1cccc([N+](=O)[O-])c1	·	-6%	17%	24µM*	21%	?
COc1cc(/C=C/c2ccc3cccc(O)c3n2)cc(Br)c1OC	·	·	4µM*	4.8µM*	2.8µM*	23µM*
COCCn1c(C)cc(C(=O)CSc2cc(C)c3ccccc3n2)c1C	-14%	-2%	11%	13µM*	1%	1%
Cc1ccc(NC(=O)N2CCCC2)cc1Cl	16%	-4%	28%	-20%	17%	10%

Source: PubChem
